# In PubChem BioAssay:
# Calls of active or inactive are those of the source.
# Experiments:
# [1] = anti-His antibody binders, primary screen, artefact control for SMM control protein annotation, biochemical, small-molecule microarray, 635 nm fluorescence (AID 1128); settings: anti-His Alexa647 antibody binding, higher = more signal;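 further: score merges feature fluorescence with signal-to-noise for each printed compound spot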
# [2] = tested on: Human papillomavirus type 1a E7 protein (residues 1-88); assay: HPV1a E7 small-molecule binders, primary screen, biochemical, small-molecule microarray, residues 1-88, 635 nm (AID 1129); settings: small-molecule microarray binding, fluorescence 635 nm; higher = more signal
# [3] = target: Focal adhesion kinase 1 (Homo sapiens) (UniProt Q05397); assay: small-molecule microarray binders of FAK, primary screen, biochemical, 635/667 nm fluorescence, BSA, DTT (AID 1130); settings: PTK2 binding, 635 nm fluorescence, higher = more signal;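 further: composite of spot emission at 667 nm and signal to noise over triplicate slides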
# Focal adhesion kinase 1 (Homo sapiens), sequence (Q05397 whole entry, looked up): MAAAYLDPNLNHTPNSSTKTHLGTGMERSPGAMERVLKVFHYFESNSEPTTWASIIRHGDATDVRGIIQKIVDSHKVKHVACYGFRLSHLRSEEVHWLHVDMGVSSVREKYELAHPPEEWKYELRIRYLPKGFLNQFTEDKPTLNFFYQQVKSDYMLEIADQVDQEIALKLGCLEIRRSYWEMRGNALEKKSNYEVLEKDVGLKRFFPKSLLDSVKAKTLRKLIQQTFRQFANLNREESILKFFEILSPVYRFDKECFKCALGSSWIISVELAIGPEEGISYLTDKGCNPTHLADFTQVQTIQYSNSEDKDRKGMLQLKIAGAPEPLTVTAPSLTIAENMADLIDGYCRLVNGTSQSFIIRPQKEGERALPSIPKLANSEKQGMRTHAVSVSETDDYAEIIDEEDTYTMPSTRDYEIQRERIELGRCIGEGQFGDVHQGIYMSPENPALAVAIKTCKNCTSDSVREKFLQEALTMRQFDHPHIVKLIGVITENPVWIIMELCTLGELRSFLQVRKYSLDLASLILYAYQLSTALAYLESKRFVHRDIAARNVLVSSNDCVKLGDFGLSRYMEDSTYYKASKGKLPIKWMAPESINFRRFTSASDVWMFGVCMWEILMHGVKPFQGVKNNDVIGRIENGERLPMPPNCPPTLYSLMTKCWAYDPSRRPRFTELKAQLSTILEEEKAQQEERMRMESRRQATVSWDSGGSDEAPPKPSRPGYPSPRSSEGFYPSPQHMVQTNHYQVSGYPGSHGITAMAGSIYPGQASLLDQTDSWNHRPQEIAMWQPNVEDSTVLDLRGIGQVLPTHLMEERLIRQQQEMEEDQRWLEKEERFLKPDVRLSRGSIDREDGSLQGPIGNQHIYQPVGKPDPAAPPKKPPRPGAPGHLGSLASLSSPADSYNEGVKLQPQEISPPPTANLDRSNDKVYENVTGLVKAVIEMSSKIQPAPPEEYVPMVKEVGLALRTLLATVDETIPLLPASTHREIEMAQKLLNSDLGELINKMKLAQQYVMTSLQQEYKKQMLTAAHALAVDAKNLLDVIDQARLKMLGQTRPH
# [4] = tested on: Fibrinogen (Alexa647-labelled); assay: fibrinogen binders on compound microarrays, profiling panel, artefact control for SMM control-protein annotation, biochemical, small-molecule microarray, 635/667 nm fluorescence (AID 1131); settings: fibrinogen-A647 binding fluorescence, higher = more signal;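 further: z-score merges 667 nm fluorescence with per-spot signal-to-noise over triplicate slides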
# [5] = target: Follistatin (Homo sapiens) (UniProt P19883); assay: follistatin binders on small-molecule microarrays, primary screen, biochemical, small-molecule microarray, 635/667 nm fluorescence (AID 1132); settings: FST binding, 635 nm fluorescence, higher = more signal
# Follistatin (Homo sapiens), sequence (P19883 whole entry, looked up): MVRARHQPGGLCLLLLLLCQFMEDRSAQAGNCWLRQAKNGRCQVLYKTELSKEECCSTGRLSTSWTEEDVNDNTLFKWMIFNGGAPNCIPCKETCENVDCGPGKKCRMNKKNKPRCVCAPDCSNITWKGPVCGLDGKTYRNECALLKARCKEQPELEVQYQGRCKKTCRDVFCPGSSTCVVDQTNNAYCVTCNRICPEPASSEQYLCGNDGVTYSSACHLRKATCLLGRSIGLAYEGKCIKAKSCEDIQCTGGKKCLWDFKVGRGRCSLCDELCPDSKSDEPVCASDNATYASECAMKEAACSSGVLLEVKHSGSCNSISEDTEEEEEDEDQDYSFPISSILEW
# [6] = target: Fibroblast growth factor 2 (Homo sapiens) (UniProt P09038); assay: FGF2 binders on small-molecule microarrays, primary screen, biochemical, small-molecule microarray, 635/667 nm fluorescence (AID 1133); settings: small-molecule microarray binding, FGF2, fluorescence 635/667; higher = more signal
# Fibroblast growth factor 2 (Homo sapiens), sequence (P09038 whole entry, looked up): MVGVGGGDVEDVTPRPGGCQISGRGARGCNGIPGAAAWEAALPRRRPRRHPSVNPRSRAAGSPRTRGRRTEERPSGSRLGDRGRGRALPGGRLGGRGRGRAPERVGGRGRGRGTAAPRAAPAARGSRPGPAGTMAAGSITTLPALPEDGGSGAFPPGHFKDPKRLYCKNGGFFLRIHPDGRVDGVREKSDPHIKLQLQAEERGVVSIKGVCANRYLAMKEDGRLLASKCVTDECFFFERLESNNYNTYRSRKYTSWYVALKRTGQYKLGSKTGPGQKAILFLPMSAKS
# [7] = mitochondrial membrane potential change in A549 cells, profiling panel, cell-based, JC-1 fluorescence, basal, 24 h, 100 nL (AID 1138); settings: higher = more signal;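 further: A549 lung adenocarcinoma cells under basal conditions with no added stimulus; test concentration not given here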
# Lefty1 = Lefty1 binders on small-molecule microarrays, primary screen, biochemical, small-molecule microarray, 635/667 nm fluorescence (AID 1139); settings: small-molecule microarray binding, fluorescence 635/667; higher = more signal
# [8] = tested on: wheat germ agglutinin (Triticum aestivum), Alexa647-labelled; assay: wheat germ agglutinin binders on compound microarrays, profiling panel, artefact control for SMM control-protein annotation, biochemical, small-molecule microarray, 635/667 nm fluorescence (AID 1140); settings: WGA-A647 binding, 635 nm fluorescence, higher = more signal;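 further: score merges 667 nm feature emission with signal to noise over triplicate slides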
# [9] = target: Luciferin 4-monooxygenase (Photinus pyralis) (UniProt P08659); assay: firefly luciferase enzyme inhibitors, primary screen, biochemical, luminescence, purified enzyme, 2006 set (AID 1141); settings: SteadyGlo luminescence, 30 min, higher = more signal, called active from +8 up or from −8 down;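 further: cell-free assay with purified firefly luciferase at 100 ng per well in PBS; test concentration not given here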
# Luciferin 4-monooxygenase (Photinus pyralis), sequence (P08659 whole entry, looked up): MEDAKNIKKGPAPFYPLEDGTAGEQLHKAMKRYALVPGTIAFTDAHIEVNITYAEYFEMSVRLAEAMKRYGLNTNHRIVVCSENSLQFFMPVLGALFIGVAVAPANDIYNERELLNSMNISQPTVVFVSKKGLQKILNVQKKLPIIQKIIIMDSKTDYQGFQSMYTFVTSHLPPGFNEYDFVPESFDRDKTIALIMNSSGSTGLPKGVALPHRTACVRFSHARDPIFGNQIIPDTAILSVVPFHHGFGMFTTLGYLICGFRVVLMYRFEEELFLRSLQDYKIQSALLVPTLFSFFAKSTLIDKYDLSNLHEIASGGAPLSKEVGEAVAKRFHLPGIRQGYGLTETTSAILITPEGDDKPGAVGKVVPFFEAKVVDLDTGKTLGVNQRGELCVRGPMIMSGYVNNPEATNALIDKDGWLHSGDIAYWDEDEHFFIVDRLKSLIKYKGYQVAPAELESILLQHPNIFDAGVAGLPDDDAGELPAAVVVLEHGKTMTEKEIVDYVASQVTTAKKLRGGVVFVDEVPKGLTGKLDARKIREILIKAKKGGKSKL
SMILES,composite z-score [1],composite z-score [2],composite z-score [3],composite z-score [4],composite z-score [5],composite z-score [6],z-score [7],composite z-score (Lefty1),composite z-score [8],z-score [9]
COCCOC(=O)N1C(=O)[C@@]2(c3cc(C#CC4(O)CCCCCC4)ccc31)[C@H](c1ccc(O)cc1)N1[C@H](c3ccccc3)[C@H](c3ccccc3)OC(=O)[C@H]1[C@@H]2C(=O)N1CCN(c2ncccn2)CC1,0.388,1.17,0.839,0.576,1.06,1.32,-0.976,0.497,0.417,-0.47 (inactive)
CCCCNC(=O)c1ccc(C#CC(C)(C)C)c(OC(C)=O)c1,0.213,0.712,0.797,0.587,0.665,0.553,-0.895,0.777,0.64,0.856 (inactive)
CCOC(=O)C1=CC[C@@H](c2ccccc2)N(S(=O)(=O)c2ccc(C)cc2)[C@H]1c1ccccc1,0.271,1.17,0.428,0.915,-0.0842,-0.486,2.45,-0.381,0.991,1.16 (inactive)
COCCOC(=O)N1C(=O)[C@@]2(c3ccccc31)[C@H](c1ccc(O)cc1)N1[C@H](c3ccccc3)[C@H](c3ccccc3)OC(=O)[C@H]1[C@@H]2C(=O)N1CCN(c2ncccn2)CC1,0.682,1.14,0.666,0.244,1.04,1.43,-0.727,0.806,0.026,0.504 (inactive)
COCCCNC(=O)[C@@H]1c2ccccc2C(=O)N(C(C)C)[C@H]1c1ccc(CO)cc1,-0.255,-0.264,0.37,-0.335,0.681,0.105,0.448,-0.109,-0.199,-0.604 (inactive)
Cc1ccc(NN2C(C(O)c3c(F)cccc3Cl)C=CC3C(=O)N(C4CCCCC4)C(=O)C32)cc1 (stereo not given),1.5,1.2,0.601,1.04,0.842,-0.413,1.19,-0.209,1.26,0.289 (inactive)
Cn1cccc1C(O)C1C=CC2C(=O)N(c3ccccc3)C(=O)C2N1Nc1ccccc1 (stereo not given),0.933,1.23,0.848,0.954,1.29,0.984,0.569,0.475,0.557,-0.589 (inactive)
C=CCOC(=O)[C@@]1(Cc2ccccc2)C[C@H]2CO[C@H](c3ccc(OC)cc3)N2C1=O,0.848,0.191,0.575,0.494,0.3,0.186,0.272,0.55,0.133,-0.0402 (inactive)
COc1ccc([Si](C)(C)[C@@H]2[C@@H](CCO)O[C@]3(C(=O)N(Cc4cccc(NC(=O)[C@H](C)O)c4)c4ccccc43)[C@H]2C)cc1,1.76,1.2,0.642,0.694,0.393,0.957,-1.52,0.486,0.743,-0.355 (inactive)
COCC(=C=CC[C@H](O)c1ccc(OCCO)cc1)CCO,0.434,0.633,-0.225,-0.142,1.41,1.06,0.63,1.56,-0.335,-1.36 (inactive)
Cc1cc(C)c(C(O)C2C=CC3C(=O)N(c4ccccc4)C(=O)C3N2Nc2ccccc2F)c(C)c1 (stereo not given),1.29,-0.103,0.39,0.859,0.0286,-0.435,-0.909,-0.589,0.403,-0.746 (inactive)
OCCCC1=CC(c2ccc(CN3CCCC3)cc2)N(Cc2cc3c(cc2Br)OCO3)CC1 (stereo not given),0.448,0.049,0.172,0.65,1.07,0.262,0.157,0.695,0.266,0.391 (inactive)
COc1ccc(CCNC(=O)[C@@H]2c3ccccc3C(=O)N(C3CCCCC3)[C@H]2c2ccc(CO)cc2)cc1,1.01,0.883,1.19,0.144,0.441,1.74,-0.263,-0.359,0.771,-0.323 (inactive)
CN1C2C=C(CCCO)C(C3C(=O)N(C(N)=O)C(=O)C32)C1C1CC1 (stereo not given),0.352,0.186,-0.158,0.481,-0.0169,-0.148,0.771,0.145,-0.123,-0.938 (inactive)
C=C(/C(=C/C[C@H](OC(C)=O)c1ccc(CO)o1)c1cnc2ccccc2c1)C(C)C,1.07,1.16,0.38,0.988,1.39,1.41,-0.874,1.55,1.33,-1.41 (inactive)
Cc1ccc(S[C@]2(C(=O)NCCN3CCOCC3)CC(=O)N(Cc3ccccc3Cl)[C@@H]2c2ccc(CO)cc2I)cc1,-0.882,-0.227,1.09,-0.646,-0.349,0.388,1.08,-1.57,0.498,-0.43 (inactive)
COC(=O)[C@@]1(Cc2ccc(OC)cc2)[C@H]2c3cc(C(=O)N4CCCC4)n(CCc4c[nH]c5ccc(OC)cc45)c3C[C@H]2CN1C(=O)c1ccccc1,1.99,1.18,0.894,0.755,1.22,-0.904,0.675,-0.162,1.29,1.3 (inactive)

SMILES,composite z-score [1],composite z-score [2],composite z-score [3],composite z-score [4],composite z-score [5],composite z-score [6],z-score [7],composite z-score (Lefty1),composite z-score [8],z-score [9]
CCCC=C(CCC)[C@@H](NC(=O)c1cccs1)c1ccc(C(=O)OC)cc1,0.196,0.741,0.205,0.686,0.816,1.13,0.733,-0.223,-0.119,2.23 (inactive)
CC(CO)N1C(=O)[C@]2(C)C3C(=O)OCCC/C=C\[C@H]3OC23C=CCN(c2ccc(Cl)cc2)C(=O)[C@@H]13 (stereo not given in full),-0.263,-0.48,1.53,-0.316,-0.568,-0.85,0.444,-0.506,-0.335,-0.53 (inactive)
COc1ccc([Si](C)(C)[C@@H]2[C@@H](CCO)O[C@]3(C(=O)N(Cc4ccccc4)c4ccc(N5C(=O)c6cccc7cccc5c67)cc43)[C@H]2C)cc1,-0.435,-0.0814,0.15,-0.304,-0.384,-0.176,-0.0894,-0.52,0.342,-1.04 (inactive)
CCCCCN1CC=CC23O[C@@H]4C=CCCOC(=O)C4[C@H]2C(=O)N(CCCCCCO)[C@@H]3C1=O (stereo not given in full),2.82,-0.0566,-0.0757,-1.21,-0.444,-0.439,0.608,-0.0715,-0.411,-0.086 (inactive)
O=C(NCCN1CCOCC1)[C@@H]1c2ccccc2C(=O)N(Cc2ccccc2Cl)[C@H]1c1ccc(CO)cc1,-1.29,-0.867,0.0685,-0.542,-0.163,-0.976,1.79,-1.19,0.0616,0.645 (inactive)
C=CCNC(=O)[C@H]1[C@@H]2C(=O)O[C@@H](c3ccccc3)[C@@H](c3ccccc3)N2[C@@H](c2ccccc2OCCO)[C@]12C(=O)N(C(=O)OCCOC)c1ccc(C#CC3(O)CCCCCC3)cc12,0.977,1.18,0.325,0.579,0.785,0.226,-0.634,0.876,0.763,-1.64 (inactive)
C=CC[C@@H](OC(=O)Nc1ccc(SC)cc1)c1ccc(O)c(F)c1,2.11,0.57,0.274,0.221,1.06,1.11,-1.12,0.394,0.904,-3.58 (inactive)
O=C1OCCC=C[C@H]2OC34C=CCN(Cn5nnc6ccccc65)C(=O)[C@H]3N(CCCO)C(=O)[C@@H]4C12 (stereo not given in full),-0.0275,-1.46,-0.519,-0.975,-0.676,-0.446,-0.9,-0.935,-0.0152,0.0251 (inactive)
O=C(O)[C@@H]1[C@@H]2C(=O)N(c3ccccc3)C(=O)[C@@H]2C[C@@H]1Sc1ccccc1,-0.102,-0.683,0.236,-1.02,-1.19,-1.16,-0.677,-1.07,0.627,1.35 (inactive)
C#Cc1cc2ccccc2oc1=O,-0.314,-0.451,-0.393,-1.03,-2.22,-1.39,-1.14,-1.58,-1.12,-2.39 (inactive)
CCOc1cc(C(O)C2C=CC3C(=O)NC(=O)C3N2Nc2ccc(Cl)cc2Cl)ccc1O (stereo not given),-0.254,-0.537,0.725,0.332,-0.403,-0.744,-0.262,-1.33,0.235,0.445 (inactive)
C=CCC(OC(C)=O)[C@@H]1[C@@H](N(Cc2cc3ccccc3o2)C(=O)Cc2ccc(F)cc2)c2cc(OCCCO)ccc2N1C(=O)Cc1ccc2ccccc2c1 (stereo not given in full),-0.748,-0.682,-0.308,0.397,0.0648,-0.408,1.75,-0.0725,-0.286,-0.826 (inactive)
C#CCN(Cc1ccccc1Br)[C@H](/C=C/c1ccccc1)[C@@H](O)Cc1ccccc1,0.244,-0.548,-0.082,-1.24,-1.25,-1.23,0.921,-0.62,-0.351,-0.629 (inactive)
CCCCCN1CC=CC23O[C@@H]4/C=C\CCC(C)OC(=O)C4[C@H]2C(=O)N(C(CO)C(C)C)[C@@H]3C1=O (stereo not given in full),1.03,-0.46,1.94,-1.41,0.032,-0.318,-0.87,0.287,1.41,0.551 (inactive)
[N-]=[N+]=Nc1ccccc1C[C@]1(C(=O)N2CCOCC2)COC(c2ccc(OCCCO)cc2)=N1,0.964,1.24,0.144,1.04,0.39,-0.313,0.9,-0.0478,0.606,-5.96 (inactive)
Oc1ccc2cc[n+](Cc3cc4c(cc3Br)OCO4)cc2c1,-0.706,-1.93,-0.947,-1.38,-0.145,-0.387,0.938,-1.15,0.136,-1.13 (inactive)
COCCOC(=O)N1C(=O)[C@@]2(c3cc(C#CCNC(N)=O)ccc31)[C@H](C(N)=O)[C@H]1C(=O)O[C@H](c3ccccc3)[C@H](c3ccccc3)N1[C@@H]2c1ccccc1OCCO,0.193,0.956,0.538,0.834,1.38,1.5,-1.17,0.684,0.403,-1.07 (inactive)
